A selection: hits, their analogues and other compounds. The true share with any hit is near 4.7%.
D1 antagonist: blocks dopamine activation of the human D1 receptor; P21728; HEK293 TREx D1 cells, calcium flux, dopamine EC80; stronger effect = lower value; activity change, negative = inhibition, % at 10 µM; 3.2% of 360,000 active; in the data active = activity change below about -30%
Target sequence (P21728 whole entry, looked up): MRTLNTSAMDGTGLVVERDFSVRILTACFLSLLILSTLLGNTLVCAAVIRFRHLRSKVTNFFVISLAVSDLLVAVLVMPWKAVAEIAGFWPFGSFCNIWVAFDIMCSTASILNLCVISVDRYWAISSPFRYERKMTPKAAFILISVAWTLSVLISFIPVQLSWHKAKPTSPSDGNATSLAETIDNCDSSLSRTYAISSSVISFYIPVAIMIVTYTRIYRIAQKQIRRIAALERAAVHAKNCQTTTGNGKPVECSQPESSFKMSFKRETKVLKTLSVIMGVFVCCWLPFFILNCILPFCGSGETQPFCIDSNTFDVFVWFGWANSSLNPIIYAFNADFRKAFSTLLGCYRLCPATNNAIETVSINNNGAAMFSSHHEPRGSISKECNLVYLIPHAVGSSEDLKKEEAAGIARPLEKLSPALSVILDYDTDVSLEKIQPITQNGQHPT
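Cells carrying a force-coupled, tetracycline-inducible human D1 receptor report calcium flux. Each well gets a 10 s baseline, compound with 180 s monitoring, then an EC80 dopamine stimulus with a second 180 s kinetic read.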
TRHR enhancer: allosteric enhancers of human TRH receptor. TRHR cells, fluo-8 calcium fluorescence, EC20 TRH enhancement. 0.66% of 360,000 active. AID 493056. enhancement, % at 2 µM. P34981; in the data active = enhancement above about 30%
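TRHR-expressing cells loaded with fluo-8 calcium dye were read kinetically (ex 480/em 530) during compound addition, then stimulated with an EC20 of TRH (10 nM final). Enhancement of the Gq-mediated intracellular calcium response was scored.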
TRHR ag: activates the human TRH receptor; TRHR cells, calcium flux fluo-8, FDSS agonist mode; activation, % at 2 µM; 0.18% of 360,000 active
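TRHR-expressing cells loaded with fluo-8 calcium dye; 23 nL library compound pin-transferred, kinetic FDSS fluorescence (Ex 480/Em 530) recorded about 180 s for agonist-induced calcium release, before a 10 nM TRH EC20 addition for potentiator mode.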
D1 ag: human D1 receptor agonism; activation, % at 2 µM; 1% of 360,000 active; P21728; HEK293 T-REx D1 cells, calcium flux, agonist mode
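Inducible HEK293 T-REx D1 cells, force-coupled to calcium signalling, were plated at 4000 cells/well with tetracycline and held overnight at 30 C. After no-wash calcium dye loading, compound-evoked calcium rise over 180 s flagged agonists.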
D1 PAM: enhances dopamine response at the human D1 receptor; HEK293 TREx D1 cells, calcium flux, dopamine EC20 potentiation; potentiation, % at 10 µM; 0.036% of 360,000 active; in the data active = potentiation above about 30%
A number is an active result; 0 = inactive; - = no result shown. Cut-off read from the data, not from the text of the source, unless noted: active = activation above about 30%; inactive = the rest.

SMILES	D1 antagonist	TRHR enhancer	TRHR ag	D1 ag	D1 PAM
Cc1ccc(C(=O)CSC2=C(C#N)C(c3ccco3)CC(=O)N2)c(C)c1 (configuration not stated)	-58	0	0	63	0
CCn1cc(CN2CCC(n3nccc3NC(=O)C3CCCC3)CC2)cn1	-52	0	0	0	0
Cc1ccc([N+](=O)[O-])cc1NC(=O)Nc1ccc(S(N)(=O)=O)cc1	-79	0	0	0	0
N=c1n(Cc2ccccc2)c2ccccc2n1CC(O)COc1ccccc1 (configuration not stated)	-31	0	0	0	0
COc1ccc(NC(=O)Cn2cc(C(=O)c3ccccc3OC)c(=O)c3ccc(C)nc32)cc1OC	0	0	0	0	0
COc1cc(/C=N/O)cc(Cl)c1OC	0	0	0	88.7	0
COc1ccc(-c2nc(NC(=O)c3[nH]c(C)c(C(C)=O)c3C)sc2C)cc1	-91	0	0	0	0
CCc1ccc2oc(-c3ccc(C)c(NC(=O)c4ccc(C#N)cc4F)c3)nc2c1	0	0	0	0	0
Cc1oc(-c2ccc(Cl)cc2)nc1CN1CCC(C(=O)N2CCN(Cc3ccccc3)CC2)CC1	-68	0	0	33	-
COCCCNC(=S)N1CCN(c2nc(-c3ccc(F)cc3)cs2)CC1	0	0	0	0	0
COc1ccc(C)cc1NC1(c2ccccc2)C(=O)c2ccccc2C1=O	0	0	0	0	0
CCCCS(=O)(=O)CC(O)CSc1nc(-c2ccc(C)cc2)cc(-c2ccccc2)c1C#N (configuration not stated)	0	0	0	0	0
CCCCCn1c(-c2ccc(OC)c(OC)c2)nc2ccccc21	-47	0	0	57	0
COc1ccccc1CNc1ccc(-c2nc(-c3ccccn3)no2)cc1[N+](=O)[O-]	0	0	0	0	0
COc1cc(-c2cc3n(C)c(C)c(CCC(=O)NC4CCC(C)CC4)c(=O)n3n2)cc(OC)c1OC (configuration not stated)	0	0	0	0	0
COC(=O)c1sc2ncn(CC(=O)NCCc3ccc(OC)c(OC)c3)c(=O)c2c1C	0	0	0	0	0
N#CC1(NC(=O)COC(=O)c2cc(O)c3ccccc3c2O)CCCCC1	-40	0	0	0	0
CCOC(=O)c1cc(-c2ccccc2)n(-c2cccc(C(=O)Nc3ccc(OC)cc3)c2)c1C	0	0	0	0	0
CC1C/C(=C/c2ccncc2)C(=O)/C(=C/c2ccncc2)C1 (configuration not stated)	-32	0	0	0	0
CC(=O)c1ccc(OCCCC(=O)Nc2ccc(C)c(S(=O)(=O)N3CCCCC3)c2)cc1	-35.5	0	0	0	0
CCC(=O)Nc1nc2ccc(NC(=O)COc3ccccc3)cc2s1	-72	0	0	0	0
CCOC(=O)[C@H]1[C@H]2COc3ccc(Br)cc3[C@@H]2N2C(=O)CN(Cc3ccc(OC)cc3)C(=O)[C@@]12C	-30	0	0	0	0
COc1cc(C)c(CN2CCN(CC(=O)Nc3ccccc3C(=O)NC3CC3)CC2)cc1OC	-30	0	0	0	0
CCOC(=O)c1c(C)[nH]c(C(=O)COC(=O)CN2C(=O)C3CCCCC3C2=O)c1C (configuration not stated)	0	31	0	0	0
Cc1oc2c(c1C(=O)c1ccccc1)C(=O)C(=O)c1ccccc1-2	0	0	0	0	0
SMILES	D1 antagonist	TRHR enhancer	TRHR ag	D1 ag	D1 PAM
Cc1cc(-c2cc(C(=O)NCc3ccccc3)on2)nc(NCC2CC2)n1	0	0	0	0	0
CCC(=O)N1CCc2cc(S(=O)(=O)NCCC(=O)Nc3ccc(OC)cc3)ccc21	0	0	0	0	0
Cc1cc(C)c(C(=O)COC(=O)Cn2c(C)csc2=O)cc1C	-36.1	0	0	0	0
Cc1[nH]c2ccccc2c1/C=N/Nc1ccc([N+](=O)[O-])cc1	0	0	38	125	0
CCc1cccc(NC(=O)c2ccc(CNS(=O)(=O)c3ccc4c(c3)C(C)(C)C(=O)N4C)cc2)c1	0	0	0	0	0
Cc1cc(C(=O)COc2ccccc2Cl)c(C)n1-c1ccc2c(c1)OCO2	0	0	0	0	0
Cc1ccc(CN2CCN(CC(=O)NC(C)CCc3ccccc3)C2=O)cc1 (configuration not stated)	0	0	0	0	-
COc1ccc(CNC(=O)c2ccc(-c3nc(CSc4ccccc4)c(C)o3)cc2)cc1OC	0	0	0	0	0
COc1ccc(-c2nn(-c3ccccc3)cc2C(=O)Nc2ccccc2OC)cc1	0	44	0	0	0
O=C(Nc1ccc2c(c1)CCCN2C(=O)c1cccs1)c1ccccc1	0	0	0	0	0
COc1ccc(CNC(=O)CCn2c(=O)c3cccn3c3ccc(F)cc32)cc1OC	-43	0	0	0	0
CCN(CC)CCNc1nc2ccccc2n1C	-37.4	0	0	0	0
CN(C(=O)COC(=O)c1ccccc1Nc1ccccc1)C1CCS(=O)(=O)C1 (configuration not stated)	0	0	0	0	0
CCCCCCN(C(=O)CCCCCN1C(=O)NC(c2ccc(C(C)(C)C)cc2)C(C(=O)OCc2ccccc2)=C1C)C(C(=O)NCCCC)c1ccc(OCC(=O)OC)c(C(=O)OC)c1 (configuration not stated)	0	0	0	0	0
O=C(CSc1nnc(Cn2c(=O)sc3ccccc32)n1-c1ccccc1)N1CCOCC1	0	0	0	0	0
Cn1c(SCC(=O)N2CCOCC2)ncc(C(=O)Nc2ccc(F)cc2)c1=O	-	0	0	0	0
NC(=O)NC(Cc1ccccc1)C(=O)Nc1ccc(S(N)(=O)=O)cc1 (configuration not stated)	-75.6	0	0	0	0
CCn1nc(C(=O)NCC(c2cccs2)N2CCOCC2)c2ccccc2c1=O (configuration not stated)	-34.8	0	0	0	0
C/C(N)=C(/C#N)C(=O)CSc1nnnn1-c1ccccc1	0	0	0	0	0
O=C(CCCCn1c(=O)c2ccccc2n(CC(=O)NC2CCCC2)c1=O)NC1CCCC1	-39	0	0	0	0
CCOC(=O)c1ccc(NC(=O)CSc2nccn2Cc2ccc(OC)cc2)cc1	0	0	0	0	0
Oc1c(C=Nc2cccnc2)sc2ccccc12	0	0	0	0	0
Cc1ccc(-c2cc(C(=O)OCC(=O)c3ccccc3)c3cccc(Cl)c3n2)cc1	0	0	0	0	0
COc1cccc(-c2ccnc3c(-c4ccc(F)cc4)c(C)nn23)c1	0	0	0	0	0
Cc1cc(C)c(C(=O)CSc2n[nH]c(=O)n2C2CC2)cc1C	-37	0	0	0	0
CN(Cc1cccs1)C(=O)C1CC(=O)N(Cc2ccccc2)C1 (configuration not stated)	-54	0	0	0	0
Cc1cccc(C)c1NC(=O)CN(C)C(=O)CSCc1c(C)noc1C	0	0	0	0	0
Cc1ccc(Cl)cc1N1CCN(C(=O)c2cnn(-c3ccc(Cl)cc3)c2C2CCNCC2)CC1	0	0	0	38	0
CSc1cccc(NC(=O)Cn2ncn3c(cc4ccccc43)c2=O)c1	0	0	0	0	0
Cc1[nH]c2ccccc2c1C(=O)CN1C(=O)C(=O)N(Cc2ccco2)C1=O	0	0	0	0	0
